Among the data in PubChem BioAssay (NCI) are growth values, retold here.

Holding throughout (experiment): NCI-60 one-dose screen, 48 h (100 = growth as untreated, 0 = no growth, -100 = all killed)
Holding throughout (details): 10 µM

For assay [1], the system named is NCI-H23 lung.
In assay [2] the test system is NCI-H226 lung.
For assay [3], the system named is NCI-H322M lung.
The test system of assay [4] is HOP-62 NSCLC.
Assay [5] relates to NCI-H460 lung.
Assay [6] has as its system HOP-92 NSCLC.
For assay [7], the system named is A549/ATCC NSCLC.
Assay [8] concerns DU-145 prostate.
Assay [9] deals with K-562 leukemia.
Assay [10] relates to MDA-MB-231 breast.
In assay [11] the test system is RXF 393 renal.
The test system of assay [12] is SF-268 CNS.
Assay [13] relates to SF-295 CNS.
The subject of assay [14] is SF-539 CNS.
Assay [15] relates to UACC-257 melanoma.
Assay [16] has as its system M14 melanoma.
In assay [17] the test system is COLO 205 colon.
Assay [18] deals with MALME-3M melanoma.
The test system of assay [19] is NCI-H522 lung.
Assay [20] deals with 786-0 renal.

This is part of a sample that, as a whole, favours compounds with a hit. Of some 83,000 tested, about 20% had one in any assay.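 In brief: 96-well plates, 48 h treatment, single concentration, percent growth endpoint.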 Values without a mark were called inactive. The source made the active and inactive calls. Rule for the calls: active = growth percent below 10; inactive = the rest.

For the molecule `CCCCC1(CC)COC(CCC)OC1` (centres undefined), the growth in [1] was 111%; in assay [2], 98%; in assay [3] it was 117%; in assay [4], 95.9%; in assay [5], 115%; in assay [6] it was 79.7%. For the same molecule, the growth in assay [7] was 103%; in [8], 102%; in assay [9] it was 106%; in assay [10], 106%; in [11], 101%; in assay [12] it was 98.6%. Further, the growth in assay [13] was 119%; in assay [14], 98.3%; in assay [15], 101%; in [16] it was 99.7%.

For `OCCN1CCOCC1`, the growth in [1] is 115%; in assay [2], 112%; in assay [3], 125%; in assay [4], 104%; in assay [5] it was 104%; in assay [6], 115%. The growth in [7] is 104%; in assay [17], 119%; in [8], 124%; in assay [9] it was 114%; in assay [18], 114%; in [10] it was 113%. Besides, the growth was 119% in assay [11]; 117% in assay [12]; 110% in assay [13]; 111% in [14]; 99.7% in assay [15].

As for `NC(N)=Nc1cc2ccccc2c2ccccc12`, the growth in assay [1] was 86.7%; in assay [2] it was 89.5%; in assay [3], 98.7%; in assay [4] it was 101%; in [5], 86.8%; in assay [19], -49.2% (active). Further, the growth in assay [7] is 27.8%; in assay [20] it was 90.6%; in assay [17], 44.9%; in [8] it was 84.9%; in [9], 62.3%; in [18], 76.2%. The growth in assay [10] was 80.1%; in [11] it was 78.8%; in assay [12], 82.6%; in assay [13], 55.9%; in [14], 89.1%; in assay [15], 1.37% (active). In assay [16], the growth was 85%.

Take `Cc1c(O)cccc1O`: the growth in [1] is 106%; in assay [2], 93.4%; in assay [3] it was 90.3%; in assay [4] it was 92%; in assay [5], 114%; in [19] it was 73.1%. In addition, the growth was 122% in assay [7]; 102% in assay [20]; 116% in assay [17]; 124% in assay [8]; 88.2% in assay [9]; 156% in assay [18]. In addition, the growth was 96.5% in assay [10]; 77.7% in [11]; 112% in assay [12]; 98.2% in [13]; 103% in assay [14]; 108% in [15]. In addition, the growth in assay [16] is 105%.

For the molecule `Cc1ccc(/C(C#N)=C/c2ccc3c(c2)OCO3)cc1`, the growth is 71.2% in assay [1]; 85.9% in assay [2]; 78.8% in assay [3]; 78.2% in [4]; 71.3% in assay [5]; 51.4% in [19]. For the same molecule, the growth in [7] is 57.5%; in assay [20] it was 104%; in assay [17] it was 65.8%; in assay [8] it was 98.1%; in [9] it was 32.4%; in assay [18] it was 84.3%. Further, the growth in assay [10] is 73.3%; in [11], 75.3%; in [12], 87.7%; in [13], 110%; in assay [14], 91.1%; in assay [15], 87.1%. Besides, the growth in assay [16] is 75.2%.

Regarding `O=C(/C=C\c1ccc(O)cc1)c1ccccc1`, the growth in assay [1] is 102%; in assay [2], 107%; in [3], 101%; in assay [4] it was 110%; in [5], 113%; in assay [19] it was -31.4% (active). Moreover, the growth is 94.2% in assay [7]; 97.8% in assay [20]; 98% in assay [17]; 101% in assay [8]; 99.2% in assay [9]; 82.7% in assay [18]. Moreover, the growth was 92.4% in assay [10]; 110% in assay [11]; 90% in [12]; 110% in assay [13]; 92.3% in assay [14]; 98% in assay [15]. Also, the growth in [16] is 72.8%.

As for `COc1cc(C(=O)NC(=S)Nc2ccc3ccccc3c2)cc(OC)c1OC`, the growth in [1] was 82.5%; in assay [2], 88.9%; in assay [3], 101%; in [4] it was 95.8%; in assay [5], 107%; in assay [19], -23.4% (active). For the same molecule, the growth in [7] was 89.7%; in [20], 116%; in [17], 84.2%; in assay [8] it was 102%; in assay [9] it was 88%; in [18] it was 90.1%. In addition, the growth in [10] is 100%; in [11] it was 94.5%; in [12], 103%; in assay [13] it was 44.7%; in assay [14], 93.1%; in [15] it was 90.7%. In addition, the growth in assay [16] was 115%.

With `CC(=O)Nc1ccc(NC(C)=O)c2c1C(=O)c1ccccc1C2=O`, the growth is 89.5% in assay [1]; 81.7% in [2]; 89.1% in [3]; 81.9% in assay [4]; 102% in assay [5]; 89.3% in assay [19]. The growth in assay [7] is 96.2%; in [20], 91%; in assay [17], 87.6%; in [8], 96%; in assay [9], 91.4%; in assay [18], 86.1%. Also, the growth in [10] was 59.7%; in assay [11], 108%; in assay [12], 95.9%; in assay [13], 99.8%; in assay [14] it was 92.3%; in [15], 110%. The growth in assay [16] was 101%.

For `CC1CCC2C(C)(C)C3CC12CC1OC13C` (centres undefined), the growth in assay [1] was 107%; in assay [2], 99.1%; in assay [3] it was 117%; in assay [4] it was 109%; in assay [5] it was 100%; in assay [19], 91.7%. For the same molecule, the growth in assay [7] is 110%; in assay [20], 98%; in [17] it was 109%; in [8], 117%; in [9] it was 123%; in assay [18] it was 107%. The growth was 110% in assay [10]; 98.9% in assay [11]; 110% in assay [12]; 104% in assay [13]; 98.9% in [14]; 113% in assay [15]. Further, in assay [16], the growth is 109%.

Turning to `COc1cc(/C=N\Nc2ccccc2)ccc1OC(=O)c1ccccc1`, the growth was 79.5% in assay [1]; 74.9% in assay [2]; 59.8% in assay [3]; 77.8% in assay [4]; 44.2% in assay [5]; 20.6% in assay [19]. Further, the growth in [7] was 68.6%; in [20] it was 78.4%; in assay [17], 84.8%; in [8], 55.3%; in assay [9], 12%; in assay [18], 89.5%. Further, the growth is 86.3% in assay [10]; 100% in assay [11]; 57.5% in assay [12]; 50.5% in assay [13]; 24.4% in [14]; 81.8% in assay [15]. In addition, the growth in assay [16] is 60.2%.

For `O=C1c2ccccc2C(=O)c2c1ccc(C(=O)O)c2[N+](=O)[O-]`, the growth in assay [1] was 101%; in assay [2] it was 107%; in assay [3], 105%; in assay [4], 97.2%; in assay [5] it was 109%; in assay [19], 97%. Further, the growth was 103% in assay [7]; 106% in [20]; 108% in assay [17]; 107% in assay [8]; 77.3% in assay [9]; 98.1% in assay [18]. Besides, the growth is 79% in [10]; 128% in assay [11]; 111% in assay [12]; 105% in [13]; 96% in [14]; 105% in [15]. The growth in assay [16] was 87.2%.
